Source: PubChem BioAssay (National Center for Advancing Translational Sciences (NCATS))
A selection: hits, their analogues and other compounds. The true share with any hit is near 5.3%.
HPGD block: qHTS Assay for Inhibitors of HPGD (15-Hydroxyprostaglandin Dehydrogenase) | purified HPGD, NADH fluorescence kinetic, PGE2 substrate | Potency, µM, for inactives: at the highest dose activity change, negative = inhibition, hits mostly inhibitors | 4.3% of 150,000 active | AID 894, 2007; active = well fitted inhibition curve with a large enough effect, not every such curve was filed as active; inconclusive = small, poorly fitted or top-dose-only effect, or another doubt; inactive = no such curve, though single readings can be large or run the other way; note: potency is the fitted concentration of half-maximal effect
Target sequence (P15428 whole entry, looked up): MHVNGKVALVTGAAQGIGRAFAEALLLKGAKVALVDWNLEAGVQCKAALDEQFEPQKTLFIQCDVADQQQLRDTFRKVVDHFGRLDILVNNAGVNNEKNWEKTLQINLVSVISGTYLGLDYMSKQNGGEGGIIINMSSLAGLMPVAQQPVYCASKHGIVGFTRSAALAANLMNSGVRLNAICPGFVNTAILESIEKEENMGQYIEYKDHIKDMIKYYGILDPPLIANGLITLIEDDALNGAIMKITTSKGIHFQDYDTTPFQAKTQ
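NADH formation kinetics: reaction with 30 uM PGE2 and 1 mM NAD+ (final), 20 nM enzyme, Tris-HCl pH 8 with Tween 20, after 15 min compound preincubation at room temperature. Fluorescence change, last versus first of five reads.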
PNC assembly inh: High Content Assay for Compounds that inhibit the Assembly of the Perinucleolar Compartment. PC3M PTB-GFP, PNC prevalence imaging, 16 h; active compounds read low. activity change (PNC), negative = inhibition, % at 10 µM. 3.1% of 140,000 active;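 active = readout at or below -70, meaning at least 70% loss of cells showing the perinucleolar compartment, a nuclear body marking cancer cells; inconclusive = readout between -30 and a set limit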;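 note: plate controls were DMSO wells for no effect and camptothecin positive control wells for full effect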
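Compounds are pinned in duplicate onto adhered PC3M cells stably expressing GFP-tagged PTB and incubated 16 h at 37 C. Cells are then fixed, nuclei stained with Hoechst, and PNC-positive cells counted.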
IMPase Li cell: qHTS Assay for Identifying the Cell-Membrane Permeable IMPase Inhibitors: Potentiation with Lithium; CHO-M1 cells, IP1 TR-FRET (IP-One), carbachol + lithium; Potency, µM (series often up to 59.4 µM), inactives show top-dose activity, negative = IMPase inhibition, actives largely listed as inhibitors; 0.35% of 210,000 active; AID 1457, 2008;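 note: IP1 builds up when IMPase is blocked and the TR-FRET signal falls; potency is the fitted concentration of half-maximal effect; plate controls were basal vehicle for no effect and high inhibitor control for full effect; nearly all actives have a fitted effect of over 50% in size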
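Lithium-sensitised IP1 accumulation assay; M1-expressing CHO cells treated 30 min at 37C with compound. Competitive antibody detection by time-resolved FRET followed a 10 min room-temperature lysis step.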
IMPase cell inh: qHTS Assay for Identifying the Cell-Membrane Permeable IMPase Inhibitors. CHO-M1 cells, IP1 accumulation, HTRF TR-FRET ratio. inhibition (IP1 accumulation), % at 46.1 µM. 120,000 tested, under 10 active. AID 901, 2007; active = well fitted curve in the direction sought with a large enough effect in the signal ratio, not every such curve was filed as active; inconclusive = small, poorly fitted or top-dose-only effect, or a change in a side signal; inactive = no such curve, though single readings can be large or run the other way; the % refers to the signal ratio;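 note: cells stimulated with carbachol in lithium chloride buffer; plate controls were DMSO basal wells for no effect and reference inhibitor wells for full effect; higher means more IMPase inhibition seen as more IP1 and lower FRET ratio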
Target sequence (P97697 whole entry, looked up): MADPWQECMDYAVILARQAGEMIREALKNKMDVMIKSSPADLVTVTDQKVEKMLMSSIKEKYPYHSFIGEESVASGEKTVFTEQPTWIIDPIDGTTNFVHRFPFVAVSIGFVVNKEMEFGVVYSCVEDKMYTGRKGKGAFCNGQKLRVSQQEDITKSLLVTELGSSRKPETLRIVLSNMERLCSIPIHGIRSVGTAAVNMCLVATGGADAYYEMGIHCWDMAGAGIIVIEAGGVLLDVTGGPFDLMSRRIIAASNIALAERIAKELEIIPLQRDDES
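Seeded CHO-M1 cells were dosed with compound at up to 46 uM, stimulated with carbachol for 30 min, then lysed in IP-One detection reagents. Higher IP1 lowers the TR-FRET signal.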
ALOX12 inhib: qHTS Assay for Inhibitors of 12-hLO (12-human lipoxygenase) | Polyunsaturated fatty acid lipoxygenase ALOX12 (Homo sapiens), P18054 | purified 12-hLO, xylenol orange hydroperoxide absorbance | Potency, µM (top dose mostly 57.1 µM), inactives show at the highest dose activity change, negative = inhibition, most hits filed as inhibitors | 0.12% of 150,000 active | AID 1452, 2008; note: potency is the fitted concentration of half-maximal effect; nearly all actives have a fitted effect of over 55% in size
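Purified human 12hLO (150 nM), preincubated 15 min with compound, then 40 uM arachidonic acid for 30 min, room temperature, Hepes pH 7.0 with 0.01% Triton X-100. Hydroperoxide detected by ferrous iron/xylenol orange; 573/405 nm absorbance ratio gives reaction progress.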
15-hLO-2 inh: qHTS Assay for Inhibitors of 15-hLO-2 (15-human lipoxygenase 2) | Polyunsaturated fatty acid lipoxygenase ALOX15B (Homo sapiens), O15296 | purified 15hLO-2, xylenol orange hydroperoxide absorbance | Potency, µM (highest dose often 57.1 µM), for the others: at the top dose activity change, negative = inhibition, most hits filed as inhibitors | 0.56% of 110,000 active | AID 881, 2007; note: potency is the fitted concentration of half-maximal effect; nearly all actives have a fitted effect of over 60% in size
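Enzyme 50 nM, AA 45 uM, 25 mM Hepes pH 7.5 + 0.01% Triton X-100; cpd preinc 15 min RT, rxn 90 min RT; stop/detect with 200 uM XO + 300 uM Fe(II) in 50 mM H2SO4, 30 min; A573/A405.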
Numbers without * were called inactive; ? = inconclusive; nt = not tested or not shown; ! = a repeat was not active; [ ] = another dose, or the depositor's remark. Unless noted, calls come from the whole dose curve; as a rule, active = well fitted curve in the direction sought with a large enough effect; inconclusive = small, poorly fitted or top-dose-only effect, or another doubt; inactive = no such curve, though single readings can be large; an effect the other way counts as inactive or inconclusive. Unless noted, % is set by controls: 0 for no effect and ±100 for the full control effect.

SMILES | HPGD block | PNC assembly inh | IMPase Li cell | IMPase cell inh | ALOX12 inhib | 15-hLO-2 inh
CC1=C2[C@@H]([C@H](C)CC[C@H]2/C=C(\C)C(=O)O)[C@H](O)C1 | -10% | nt | -2% | nt | 4% | 7%
CC(C)c1ccc2[nH]c3nc(SCC(=O)N4CCOCC4)nnc3c2c1 | nt | nt | -6% | nt | nt | nt
Nc1c(-c2cccc(Cl)c2)cnn1-c1cccc(C(F)(F)F)c1 | 13µM* | 26 | 36%[38.3 µM] | 12 | -20% | 16%
O=C(CSc1nnc(-c2c[nH]c3ccccc23)o1)N1CCCCC1 | 28µM* | -30 | -14%[38.3 µM] | 2 | -5% | 2%
COc1ccc(/C=C/C(=O)c2ccccc2)cc1Cn1nnc2ccccc21 | 16µM* | 34 | 25% | -1 | -4% | nt
CCOc1cc(/C=C2\SC(=S)N(Nc3ccccc3)C2=O)ccc1O | -13% | -23 | 21%[38.3 µM] | 4 | ? | 13µM*
c1ccc2c(-c3cn4ccccc4n3)c[nH]c2c1 | nt | nt | 8% | nt | nt | nt
CCOc1ccccc1NC(=O)CN(C)S(=O)(=O)c1ccc(OC)c(C)c1 | 16µM* | 19 | 47%[38.3 µM] | 10 | -5% | 6%
CCCS(=O)(=O)N1CCN(C(=O)COc2ccc(-c3ccccc3)cc2)CC1 | -11% | -88* | 7% | -7 | -4% | nt
CCCCC/C=C\C/C=C\CCCCCCCC(=O)NCCc1ccc(O)c(O)c1 | -2% | nt | 7% | nt | -16% | nt
CCc1nnc(NC(=O)CSc2nnc(-c3ccco3)o2)s1 | nt | nt | -1% | nt | nt | nt
Nc1ncnc2c1c(-c1ccc(Oc3ccccc3)cc1)cn2C1CCCC1 | ? | nt | 22% | 12 | -11% | 33%
O=C(COC(=O)Cc1ccsc1)Nc1ccc(Cl)c(S(=O)(=O)N2CCOCC2)c1 | -6% | -87* | -2% | nt | -2% | nt
CC(O)Cn1c(=O)c2c(nc(Br)n2Cc2ccccc2)n(C)c1=O (stereo not drawn) | -8% | -119* | 5% | 0 | 0% | nt
COc1ccc(CCNS(=O)(=O)c2ccc(S(=O)(=O)N3CCCC3)cc2)cc1OC | 4% | -12 | 6%[38.3 µM] | -1 | -3% | -9%
Cc1ccccc1CN1CCNC(=O)C1CC(=O)O (stereo not drawn) | -1% | -84* | 12%[38.3 µM] | 7 | -1% | -12%
CC(=O)c1sc2nc(C)cc(C)c2c1N | ? | 9 | 15%[38.3 µM] | 5[1.84 µM] | -4% | 5%[11.4 µM]
O=C(OCc1c(Cl)cccc1Cl)c1ccncc1 | -8% | -25 | 2% | -8 | -1% | nt
O=C(CN1CCCCC1)NCCNc1ccc(C(F)(F)F)cc1[N+](=O)[O-] | -6% | 13 | 13% | nt | 3% | nt
Cc1occc1-c1nnc(SCC(=O)c2ccc(F)cc2)n1Cc1ccco1 | ? | 37 | 25%[38.3 µM] | 11 | -17% | -20%
O=C1CC(Sc2nnc(-c3ccccc3O)o2)C(=O)N1c1ccccc1 (stereo not drawn) | ? | -18 | -15%[38.3 µM] | -20 | -16% | -15%
O=C(COC(=O)C1CCC1)NCc1ccccc1Cl | 8.9µM* | 40 | 1%[38.3 µM] | 7 | 0% | -1%
O=C(Nc1ccccn1)C(F)(F)C(F)(F)C(F)(F)C(F)(F)C(=O)Nc1ccccn1 | -11% | -29 | 6% | 9 | -1% | nt
S=c1[nH]nc(COc2ccccc2)n1/N=C/C(Cl)=C/c1ccccc1 | 25µM* | 40 | 9%[38.3 µM] | 6 | -4% | ?
COc1cc(CN2CCN(C(=O)CC(C)C)CC2)cc(OC)c1OC | -4% | ? | 2%[38.3 µM] | 4 | -4% | -10%
SMILES | HPGD block | PNC assembly inh | IMPase Li cell | IMPase cell inh | ALOX12 inhib | 15-hLO-2 inh
CN(C)c1ccc(N=Nc2ccccc2C(=O)OCC(=O)N(C)c2ccccc2)cc1 | -22% | ? | 12% | 3 | -2% | nt
O=C(O)c1cc(C(=O)C(=O)c2cc(C(=O)O)c(O)c3ccccc23)c2ccccc2c1O | 4.5µM* | nt | -4% | nt | -8%[11.4 µM] | ?
O=C(Nc1ccccc1Cl)N1CCN(C/C=C/c2ccccc2)CC1 | -3% | -91* | 4% | nt | 1% | nt
O=C1C2C3C=CC(CNS(=O)(=O)c4ccccc4)(O3)C2C(=O)N1c1ccc(Cl)cc1 (stereo not drawn) | 22µM* | -19 | 5% | nt | -8% | nt
O=C(CSc1nnc(SCc2ccccc2)s1)NNC(=S)Nc1ccccc1 | 10µM* | ? | 14% | 5 | -29% | nt
Cc1ccc(NC(=O)CC2SC(=O)N(c3ccccc3)C2=O)cc1 (stereo not drawn) | -30% | 43 | 2% | 1 | -20% | nt
O=C(N/N=C1\CC2CC=CC12)c1ccc(COc2ccccc2)cc1 (stereo not drawn) | 22µM* | 35 | 13% | nt | 1% | nt
Cc1cc(C)c(S(C)(=O)=O)c(Oc2ccccc2C)n1 | 28µM* | 59 | 8%[38.3 µM] | 9 | -4% | 3%
c1cc(NC2CC2)nc(-c2ccoc2)n1 | nt | nt | -3% | nt | nt | 7%
COC(=O)c1sc(NC(=O)c2cc(-c3ccccc3)nc3ccccc23)c(C#N)c1C | 3.5µM* | 19 | 15%[38.3 µM] | 3 | -16% | 8%
COC(=O)c1c(-c2ccccc2)csc1NC(=O)c1c(-c2ccccc2)noc1C | ? | -112* | 6% | 4 | -2% | nt
CCOC(=O)c1c(-c2ccccc2)csc1NC(=O)COc1ccc2c(C)cc(=O)oc2c1 | -22% | 16 | 4% | nt | 3% | nt
CN(Cc1cnn(C)c1)C(=O)c1cc2ccccc2oc1=O | -22% | 24 | 7%[38.3 µM] | -9 | 1% | 3%
O=[N+]([O-])c1cc(/C=N\Nc2nccs2)ccc1O | 8.9µM* | -11 | 25%[38.3 µM] | 5 | -11% | -5%
CCC1=C2CC[C@H]3C(=O)NC(=O)[C@H]3[C@H]2[C@@]2(Cc3ccccc3)C(=NCc3ccccc3)OC(=O)N2C1=O | -9% | nt | -7% | nt | -9% | 1%
O=C(/C=C\c1ccc(O)c(O)c1)O[C@@H](Cc1ccc(O)c(O)c1)C(=O)O | 28µM* | nt | 20% | 8 | -12% | 4%
Cc1ccc(-c2c[n+](CC(=O)N3c4ccccc4Sc4ccccc43)c3n2CCC3)cc1 | 3% | ? | 22% | 13 | 2% | nt
CCOC(=O)C1(CCc2ccccc2)CCN(C(=O)Cc2nonc2C)CC1 | nt | nt | 12% | nt | nt | nt
CCOC(=O)c1c(NC(=O)COc2cccc3c2CCN(CC)C3=O)sc2c1CCC2 | ? | 36 | 8% | nt | -2% | nt
CCNc1nc(N)nc(Oc2ccc(OCc3ccccc3)nn2)n1 | -21% | 29 | -4%[38.3 µM] | 1 | 8% | nt
Cc1ccc(NC(=O)CN(C)C(=O)CCC(=O)c2cccs2)cc1 | 2% | 1 | -3% | 14 | -3% | nt
COc1cc(SC)ccc1C(=O)N1CCCCCC1 | 3.2µM* | -17 | 11% | 3 | 9% | nt
Nc1ccc(C(=O)n2c3ccccc3c3ccccc32)cc1 | 32µM* | ? | -8% | 4 | -4% | nt
COc1ccccc1OCc1ccc(C(=O)NCc2ccco2)o1 | -16% | -86* | 11%[38.3 µM] | ? | -4% | 9%[11.4 µM]
CCC(=O)Nc1sc2c(c1C#N)CC(C)(CC)OC2 (stereo not drawn) | 40µM* | 24 | -16%[38.3 µM] | 0 | -2% | -8%
Cc1ccc(C(=O)NC(NC(=O)c2ccc(C)cc2)c2cccc([N+](=O)[O-])c2)cc1 | nt | 37 | nt | 0 | -1% | nt
